Rpn11 block: Rpn11 (PSMD14) deubiquitinase inhibitors, primary screen, biochemical, fluorescence polarization, uHTS | AID 588493, 2011 | hit rate 0.59% among 360,000 | human 26S proteasome, Ub4-pepOG fluorescence polarization; 20S core pre-blocked with epoxomicin | calls only at 20 µM;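 active = inhibition at 20 µM, scaled to each plate's controls, above about 33%, limit read from the data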
Target sequence (O00487 whole entry, looked up): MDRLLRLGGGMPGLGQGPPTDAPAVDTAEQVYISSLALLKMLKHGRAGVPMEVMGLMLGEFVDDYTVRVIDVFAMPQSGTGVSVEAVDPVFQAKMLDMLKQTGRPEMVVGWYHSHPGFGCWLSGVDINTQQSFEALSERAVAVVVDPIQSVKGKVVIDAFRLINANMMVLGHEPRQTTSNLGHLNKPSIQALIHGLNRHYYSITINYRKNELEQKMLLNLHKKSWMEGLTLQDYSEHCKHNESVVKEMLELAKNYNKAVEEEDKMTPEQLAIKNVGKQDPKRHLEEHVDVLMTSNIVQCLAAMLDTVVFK
Neddyl block: inhibitors of cullin neddylation, primary screen, biochemical, TR-FRET, uHTS, NAE and Ubc12; AID 651699, 2012; hit rate 0.58% among 360,000; NEDD8-conjugating enzyme Ubc12 (Homo sapiens) + NEDD8-activating enzyme E1 regulatory …; inhibition, % at 25 µM; in the data active = inhibition above about 36%
PKA-R1A activ: activators of PKA-R1A holoenzyme, primary screen, biochemical, fluorescence polarization, Cy5-IP20, bovine R1A, mouse PKAc; activation, % at 11.4 µM; cAMP-dependent protein kinase type I-alpha regulatory subunit (Bos taurus) + …; PKA-R1A dissociation; scaled: DMSO 0%, 113 µM cGMP 100%; hit rate 0.083% among 340,000;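 active = percent activation above the mean of all tested compounds plus 3 SD, cut at about 19% in these data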;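 note: higher means more PKAc released from R1A so a rise in polarization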
PKA-R2B activ: activators of PKA-R2B holoenzyme, primary screen, biochemical, fluorescence polarization, Cy5-IP20, human; PKA-R2B holoenzyme dissociation; R2B truncated from residue 108, S112A mutant; 0% DMSO only, 100% 113 µM cGMP; cAMP-dependent protein kinase catalytic subunit beta (Homo sapiens) + cAMP-dependent …; hit rate 0.079% among 340,000; activation, % at 11.4 µM;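 active = activation above a cutoff set at the mean over all compounds plus 3 SD, cut at about 18% in these data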;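 note: higher means more holoenzyme dissociation and a rise in polarization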
Neddyl inh conf: blockade of NEDD8 conjugation to cullin – biochemical, TR-FRET, single concentration, confirmation. shares compounds with Neddyl block. calls only at 25 µM. TR-FRET cullin neddylation biochemical assay. hit rate 13% among 1,800; in the data active = inhibition above about 40%;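 note: neddylation substrate is the cullin 1 ring ligase complex with SKP2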
Each line names hits and unclear results; the compound was inactive in the other large screens (follow-up assays come after a bar, where shown). Sampled rows, rich in hits. Any-hit rate of the full collection: about 1.3%.

CC(C)n1ncc2c(C(=O)NCCOc3ccccc3F)cc(C3CC3)nc21	Neddyl block 43.6 | Neddyl inh conf inactive
CSc1ccc(/C=C(\NC(=O)c2ccc(C)cc2)C(=O)Nc2cccc(C)c2)cc1	Neddyl block 54 | Neddyl inh conf inactive
CCCCC(=O)Nc1cccc(-c2nc3ncccc3o2)c1C	Neddyl block 38.1 | Neddyl inh conf inactive
CCN(CC(=O)Nc1ccc(N2CCOCC2)cc1)CC(=O)NC(C)(C)C	none
Cn1cnnc1SCc1ccc(C(=O)N/N=C(/CCC(=O)O)c2ccc(C(C)(C)C)cc2)cc1	none
COc1ccc(-c2cc(C(F)(F)F)nc(SCCC(=O)N3CCN(C)CC3)n2)cc1	none
C=CCNC(=O)C(C#N)c1nc2ccccc2nc1N1CCN(Cc2ccccc2)CC1 (stereo not drawn)	Neddyl block 42.2 | Neddyl inh conf inactive
Nc1cccc2c(=O)[nH][nH]c(=O)c12	Neddyl block 47.8 | Neddyl inh conf active
CCCCn1nc(C(=O)NCC(c2cccs2)N2CCOCC2)c2ccccc2c1=O (stereo not drawn)	none
Cc1nn(C)cc1CN(C)C(=O)c1cc2nc(-c3ccco3)cc(C(F)(F)F)n2n1	Neddyl block 43 | Neddyl inh conf active
COc1ccc(-c2nn(-c3ccccc3)cc2/C=N/Nc2ccc(Cl)c(C(=O)O)c2)cc1OC	Neddyl block 43.6 | Neddyl inh conf inactive
COc1ccccc1C(=O)COC(=O)c1cc(=O)[nH]c2ccccc12	none
O=C(O)COc1ccc(NC(=O)c2ccc3c(c2)C(=O)N(C2CCCCC2)C3=O)cc1	none
CC1=C/C(=C\C=C(C#N)C#N)N(C)c2ccccc21	none (not shown: Rpn11 block)
CC1(C)Cc2c(cnn2-c2ccc(F)cc2)C(NC(=O)CCN2CCCCC2=O)C1 (stereo not drawn)	none
N#CC1(NC(=O)CN2C(=O)NC3(CCCCCC3)C2=O)CCCCC1	none
CC(C)c1ccccc1OS(N)(=O)=O	none
CCOC(=O)C1=C(C)NC(C)=C(C(=O)OCC)C1c1ccc(OC)cc1	none (not shown: Neddyl block)
COc1ccc(/C=C/C(=O)NC(=S)NNC(=O)c2cc(OC)c(OC)c(OC)c2)cc1	Neddyl block 48 | Neddyl inh conf inactive
CN1c2ccccc2C(=O)NC1c1ccc(Cl)cc1 (stereo not drawn)	none (not shown: Neddyl block)
Cc1cccn2c(=O)c3cc(C(=O)NC4CCCC4)sc3nc12	Neddyl block 64
CCOc1cc(/C=C2\C(=N)N3N=C(S(=O)(=O)CC)SC3=NC2=O)ccc1OC(=O)c1ccco1	none
CCN(CC)c1ccc(/C=N/O)cc1	none
Nc1cc(Cl)ccc1C(=O)OCC(=O)N1CCOCC1	none (not shown: Neddyl block)
CCn1cc(C(=O)NCCC(C)C)c(=O)c2cc(F)c(N3CCN(C)CC3)cc21	Neddyl block 44
CCCOc1ccc(-c2nc(C#N)c(N3CCN(C)CC3)o2)cc1	Neddyl block 46.0
O=C(CSc1nc2sc3c(c2c(=O)n1-c1ccccc1)CCCC3)N/N=C/c1ccc(C(=O)O)cc1	none
Cc1ccc2nc(N3CCN(C)CC3)c(C#N)cc2c1	Neddyl block 40.2 | Neddyl inh conf inactive
Cc1ccccc1OC1=NS(=O)(=O)c2ccccc21	none
COC(=O)CCC(=O)OC1(C)C(=O)C=C2C=C(C3CC3)N(c3cccc(C#N)c3)C=C2C1=O (stereo not drawn)	Neddyl block 44 | Neddyl inh conf inactive
COc1ccc(CNC2CCCCC2C)c(OC)c1 (stereo not drawn)	Neddyl block 43
O=C(Nc1cccc(-c2cn3ccccc3n2)c1)c1cnccn1	none
CC(=O)NS(=O)(=O)c1ccc(NC(=O)[C@@H]2CCCN2S(=O)(=O)c2ccc(Cl)cc2)cc1	none

High-throughput results as filed in PubChem BioAssay.
